Screens from PubChem.
RE007 growth inh = qHTS Assay for Inhibitors of the HIV-1 protein Vpr; S. pombe RE007 Vpr strain, BacTiter-Glo ATP luminescence, 24 h; Potency, µM (doses to about 92.2 µM), without a hit: at the top dose activity change, negative = less growth, usual class: inhibitors; actives 0.21% (n = 360,000); AID 651644, 2012; active = well fitted falling curve with a large enough effect; inconclusive = small, poorly fitted or top-dose-only effect; inactive = no such curve, though single readings can be large or run the other way; note: potency is the fitted concentration of half-maximal effect; % is set by controls: 0 for no effect and ±100 for the full control effect; nearly all actives have a fitted effect of over 50% in size
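Fission yeast strain RE007, carrying one chromosomally integrated HIV-1 vpr copy, was seeded at OD 0.01 in PMG+AL medium with 23 nL pinned compound. After 24 h at 30 °C and 99% humidity, viability was read by BacTiter-Glo luminescence.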
NS1 inh = qHTS Assay for Inhibitors of Influenza NS1 Protein Function; Potency, µM (titrated, usually from 46.1 µM), without a hit: at the top dose activity, positive = more growth; actives 0.4% (n = 270,000); AID 2326, 2010; note: potency is the fitted concentration of half-maximal effect; actives are rising curves; nearly all actives have a fitted effect of over 50% in size
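OD600 was taken as the measure of yeast growth restored by compound in an NS1-expressing S. cerevisiae strain. Cells had been washed out of glucose medium and diluted 1:100 into galactose -URA medium, pH 6.0.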
LmPK inh = qHTS Assay for Inhibitors of Leishmania Mexicana Pyruvate Kinase (LmPK) | purified LmPK, Kinase-Glo ATP luminescence, 1 h | Potency, µM (top dose mostly 57.5 µM), without a hit: at the highest dose activity change, negative = inhibition, hits mostly inhibitors | actives 0.37% (n = 290,000) | AID 1721, 2009; active = well fitted curve in the direction sought with a large enough effect; inconclusive = small, poorly fitted or top-dose-only effect, or another doubt; inactive = no such curve, though single readings can be large; an effect the other way counts as inactive or inconclusive; note: potency is the fitted concentration of half-maximal effect; % is set by controls: 0 for no effect and ±100 for the full control effect
Target sequence (Q27686 whole entry, looked up): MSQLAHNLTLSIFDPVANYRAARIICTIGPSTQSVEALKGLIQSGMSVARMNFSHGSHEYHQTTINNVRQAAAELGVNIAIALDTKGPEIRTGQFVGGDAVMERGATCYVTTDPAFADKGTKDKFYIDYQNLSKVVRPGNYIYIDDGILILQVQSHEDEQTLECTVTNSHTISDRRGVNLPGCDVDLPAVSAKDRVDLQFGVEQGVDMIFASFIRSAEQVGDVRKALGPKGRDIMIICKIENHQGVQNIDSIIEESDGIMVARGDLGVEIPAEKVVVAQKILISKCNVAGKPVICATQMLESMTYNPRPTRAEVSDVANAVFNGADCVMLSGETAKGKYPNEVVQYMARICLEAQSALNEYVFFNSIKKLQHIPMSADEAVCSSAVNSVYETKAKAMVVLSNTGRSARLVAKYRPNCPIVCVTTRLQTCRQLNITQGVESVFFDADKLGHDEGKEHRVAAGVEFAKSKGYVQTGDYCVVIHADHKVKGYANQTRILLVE
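qHTS format; LmPK 0.1 nM; substrates PEP 0.5 mM and ADP 0.1 mM. One-hour room-temperature incubation, then coupled luciferase luminescence; 0.5 nM enzyme wells mark activation.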
TbPYK inhibitor = qHTS of Trypanosoma Brucei Inhibitors; Potency, µM (doses to about 76.8 µM), for the others: at the highest dose activity, negative = inhibition, hits mostly inhibitors; AID 624173, 2012; pyruvate kinase (Trypanosoma brucei), Q57TT1; TbPYK enzyme, Kinase-Glo Plus ATP luminescence, 45 min; actives 0.12% (n = 410,000); active = well fitted curve in the direction sought with a large enough effect; inconclusive = small, poorly fitted or top-dose-only effect, or another doubt; inactive = no such curve, though single readings can be large; an effect the other way counts as inactive or inconclusive; note: potency is the fitted concentration of half-maximal effect; % is set by controls: 0 for no effect and ±100 for the full control effect; nearly all actives have a fitted effect of over 50% in size
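Enzyme and substrate buffer are dispensed first and compound is pin-transferred. ADP at 130 uM final then starts the reaction, which runs 45 min at room temperature. Detection reagent is added for 10 min before luminescence is imaged.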
NS1 inh valid = Assay for Inhibitors of Influenza NS1 Protein Function: Hit Validation | shares compounds with NS1 inh | activity change, negative = inhibition, % at 32.9 µM | 1,400 tested, under 10 active | influenza NS1 function cell assay, 15-point titration; note: 0% is about no effect
PR8 titer = Assay for Inhibitors of Influenza NS1 Protein Function: Influenza virus replication assay in MDCK cells infected with virus A/PR/8/34. shares compounds with NS1 inh. MDCK infected influenza A/PR/8/34, virus titer TCID50; stronger effect = lower value. virus titer (log TCID50), log10 TCID50 at 5 µM. actives 30% (n = 95); call rule not given here
* = called active by the depositor; ? = inconclusive; nt = no result given; [ ] = another dose, or the depositor's remark. Most compounds without a hit are left out; they make up all but 0.77% or so of the library. Unless noted, calls come from the whole dose curve.

SMILES	RE007 growth inh	NS1 inh	LmPK inh	TbPYK inhibitor	NS1 inh valid	others
CCCCC(C(=O)O)C(C)CC(=O)Nc1ccn(-c2ccccc2)n1 (stereo unspecified)	3%	2.8µM*	5%	4%	28
COc1ccc(OC)c(C[C@H](C)N)c1	nt	nt	nt	0%[157 µM]	nt
O=C1c2ccccc2C(=O)N1OCc1c(F)cccc1Cl	6%	-4%	0%	-3%	nt
O=C(Nc1nc(-c2ccccc2)cs1)C1CCCN(S(=O)(=O)c2cccc([N+](=O)[O-])c2)C1 (stereo unspecified)	-14%	25%	11%	-8%	nt
C[C@]12Cc3cn4c(nc3C=C1CCC1C2CC[C@@]2(C)[C@H]1CC[C@@]2(O)C#N)nc1ccccc14 (stereo partly specified)	nt	40µM*	nt	nt	?
N/C(Cc1ccc(Cl)cc1Cl)=N\OC(=O)Cc1cccs1	-21%	-20%	3%	-3%	nt
CC1=NN(c2ccc(C(=O)OC(C)C)cc2)C(=O)/C1=C\C=C\c1ccco1	-10%	11µM*	4%	0%	3
CCN(CC)CCNC(=O)c1sc2nc(C)cc(C)c2c1-n1cccc1	nt	nt	nt	-2%	nt
COc1ccc(C(=O)NCCc2csc(-c3ccc(Cl)cc3)n2)c(OC)c1	nt	nt	nt	2%	nt
O=C(c1cc(COc2c(F)cccc2F)on1)N1CC[C@@H]2CCCC[C@H]2C1	-1%	nt	nt	-4%	nt
Cc1cc(C)c2cc3c(N)c(C(=O)N4CCOCC4)sc3nc2c1	4%	4%	3%	-15%	nt
O=S(=O)(/N=C(/Nc1cccc2ccccc12)c1ccccc1)c1ccccc1	18%	16%	4%	6%	nt
CC1(C)Cc2c(C#N)c(N3CCN(C(=O)c4ccccc4)CC3)nc(-c3ccco3)c2CS1	-9%	8.9µM*	2%	-18%	-35
Cc1ccccc1Cn1c(=O)n(CCC(=O)NCc2ccco2)c(=O)c2sccc21	nt	nt	nt	2%	nt
O=C(COC(=O)c1cccc2ccccc12)Nc1ncc(C(F)(F)F)cc1Cl	0%	4.5µM*	18%	5%	8
Cc1c(C(=O)OCC(=O)N2CC(C)OC(C)C2)oc2ccc(Br)cc12 (stereo unspecified)	-9%	0.45µM*	-3%	-3%	?
CCCOc1ccc(-c2cnc(SCC(N)=O)nc2N)cc1	9%	8.9µM*	-2%	0%	11
CCOCCCNC(=O)/C(C#N)=C/c1ccc(-c2ccc(S(=O)(=O)N3CCOCC3)cc2)o1	nt	16%	0%	4%	nt
N#C/C(=C\c1cn(CCOc2ccccc2)c2ccccc12)C(=O)NCc1ccco1	5%	?	4%	0%	-15
Cn1c(CCN2CCCCC2)nc2cc(NS(=O)(=O)c3ccc(Cl)cc3)ccc21	-22%	0.89µM*	5%	1%	-23
C/C(=N\Nc1ccc(Cl)c(C(=O)O)c1)c1ccccn1	-2%	5%	2%	0%	nt
O=C(CNC(=O)c1ccccc1)N/N=C/C=C/c1ccccc1	0%	10%	0%	-9%	nt
O=C(c1ccc(Cl)c(Cl)c1)N1CCC(=O)N(C(COCc2cccc(Cl)c2)Cc2ccccc2)CC1 (stereo unspecified)	9%	22µM*	2%	4%	1
COc1ccc(-c2nc3cc(C(C)C)ccc3o2)cc1NC(=O)c1ccc(C)c(Cl)c1	nt	nt	nt	-2%	nt
CCCNC(=O)C1=CC(c2ccc3c(c2)OCO3)=NS(=O)(=O)N1C	nt	nt	nt	3%	nt
SMILES	RE007 growth inh	NS1 inh	LmPK inh	TbPYK inhibitor	NS1 inh valid	others
CC(Sc1nc(N)cc(=O)[nH]1)C(=O)Nc1cccc(Cl)c1 (stereo unspecified)	25%	10µM*	5%	-7%	7
O=C(Oc1cccc2cccnc12)c1ccc(Br)o1	-8%	-22%	-7%	2%	nt
O=C(CSc1nnc(Nc2ccccc2)s1)Nc1cccc(S(=O)(=O)N2CCCCC2)c1	13%	11µM*	0%	-12%	?
COc1ccc(CNC(=O)c2ccc3c(c2)N(C)CCS3)cc1	7%	6%	-1%	-6%	nt
COc1ccc2[nH]c(C)c(CN3CCCCC3)c(=O)c2c1	-2%	4%	5%	-1%	nt
CC1=NN(Cc2cc(C(C)(C)C)c(O)c(C(C)(C)C)c2)C(=O)C1	7%	14µM*	-3%	1%	?
Cc1cccc(C(=O)Nc2ccc3nc(SCC(=O)N4CCc5ccccc54)sc3c2)c1	nt	nt	nt	7%	nt
Cc1c(C(=O)O)oc2ccc(S(=O)(=O)NCCC3=CCCCC3)cc12	-4%	10µM*	3%	1%	17
Cc1ccc(C(=O)N/C(=C/c2ccco2)C(=O)N2CCCCCC2)cc1	-3%	?	0%	6%	-4
CCOc1ccc(-c2cc(C(=O)Oc3ccc(C#N)cc3)no2)cc1	nt	nt	nt	0%	nt
Cc1cccc(C)c1NC(=O)CSc1nc2ccccc2c2nc(CCc3c(C)n[nH]c3C)nn12	nt	nt	nt	0%	nt
CCOC(=O)c1ccc(NC(=O)C2COc3ccccc3O2)cc1 (stereo unspecified)	-3%	-51%	9%	-13%	nt
CCc1nnc(NS(=O)(=O)c2ccc(NC(=O)c3cc(Cl)ccc3[N+](=O)[O-])cc2)s1	1%	11µM*	1%	0%	29	PR8 titer=8.3
CC(C)CC(C(=O)Nc1cccc(O)c1)N1C(=O)c2ccccc2C1=O (stereo unspecified)	24%	?	5%	-1%	nt
Cc1ccc(-n2nc3c(c2NC(=O)/C=C\c2ccc4c(c2)OCO4)CSC3)cc1	-3%	16µM*	0%	-7%	-16
COc1cc(/C=C\C(=O)NCc2ccc3[nH]c(C)cc3c2)cc(OC)c1OC	-5%	1.3µM*	2%	3%	21
COc1ccc(/C=N/NS(=O)(=O)c2ccccc2)cc1OC(=O)c1ccc(C)cc1	19%	8.9µM*	8%	5%	-5
COc1ccc(-c2nc(NC(=O)C3CC(=O)N(c4ccc5c(c4)OCCO5)C3)sc2C)cc1 (stereo unspecified)	9%	11µM*	3%	-19%	7
N#Cc1c(-c2ccccc2)cc(-c2ccccc2)nc1SCC(O)CS(=O)(=O)Cc1ccccc1 (stereo unspecified)	nt	nt	nt	-2%	nt
O=C(CSc1nc(O)c(Cc2ccccc2)c(=O)[nH]1)N1CCOCC1	-4%	?	8%	2%	14	PR8 titer=8.5
